MITF inh: MITF inhibitors, primary screen, biochemical, AlphaScreen, human | Microphthalmia-associated transcription factor (Homo sapiens), O75030 | AlphaScreen MITF homodimerization, bead proximity signal | inhibition, % at 2.6 µM | actives 0.91% (n = 650,000); in the data active means inhibition above about 50%;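 further: 0% = vehicle wells with protein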
Target sequence (O75030 whole entry, looked up): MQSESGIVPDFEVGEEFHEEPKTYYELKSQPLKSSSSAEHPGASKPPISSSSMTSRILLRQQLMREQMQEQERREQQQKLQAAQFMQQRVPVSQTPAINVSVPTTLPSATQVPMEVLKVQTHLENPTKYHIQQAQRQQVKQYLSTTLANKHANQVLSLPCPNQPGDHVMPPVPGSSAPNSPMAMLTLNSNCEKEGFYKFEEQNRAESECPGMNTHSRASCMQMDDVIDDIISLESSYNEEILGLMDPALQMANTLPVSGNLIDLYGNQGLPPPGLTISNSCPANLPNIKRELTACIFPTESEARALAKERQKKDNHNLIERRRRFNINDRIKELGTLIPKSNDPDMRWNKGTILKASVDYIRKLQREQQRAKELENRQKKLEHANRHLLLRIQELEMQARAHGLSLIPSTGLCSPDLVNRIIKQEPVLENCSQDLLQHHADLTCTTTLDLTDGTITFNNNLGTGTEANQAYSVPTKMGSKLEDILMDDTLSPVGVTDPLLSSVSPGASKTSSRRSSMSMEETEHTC
FBW7 activator: FBW7 E3 ligase activators, primary screen, biochemical, AlphaScreen, human; AlphaScreen FBW7–phospho-cyclin E peptide binding, activator screen; normalized activity (activation), % at 26.1 µM; actives 0.13% (n = 650,000); AID 1259310, 2017; in the data active means normalized activity above about 1.9%;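 further: purified mutant Fbw7 with reduced substrate affinity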
GPR151 ag: activators of human GPR151, primary screen, cell-based, PathHunter beta-arrestin, luminescence | G-protein coupled receptor 151 (Homo sapiens), Q8TDV0 | PathHunter beta-arrestin GPR151 cells | activation, % at 11.2 µM | actives 1% (n = 650,000) | AID 1508602, 2020; in the data active means activation above about 4.9%;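 further: 0% = median of compound wells and 100% = cells with positive control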
TEAD-YAP inh: TEAD-YAP interaction inhibition, primary screen, TEAD-YAP interaction inhibitor project, luminescence, HEK-TIYL cells; TEAD-Gal4/YAP UAS-luciferase luminescence; AID 1259422, 2018; actives 1.4% (n = 640,000); inhibition, % at 9.12 µM; in the data active means inhibition above about 32%;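 further: 0% = median of test compound wells and 100% = reference inhibitor wells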
The depositor's hits bear a star; . = no result given. An excerpt weighted towards active compounds, which were near 3.4% of everything screened.

SMILES | MITF inh | FBW7 activator | GPR151 ag | TEAD-YAP inh
O=C1NC(=S)S/C1=C/c1ccc([N+](=O)[O-])o1 | 74.5* | -0.7 | -0.5 | 14.8
CCc1nnc(NS(=O)(=O)c2ccc(NC(=S)NC(=O)c3ccccc3)cc2)s1 | -1.7 | 2.9* | -0.5 | -10.1
CC(C)NC1CCC(Nc2cc(Nc3ccccc3C(N)=O)c(C(F)(F)F)cn2)CC1 (configuration not stated) | 8.8 | 0.2 | -2.2 | 94.2*
Cc1ccc(NC(=O)CC2Sc3ccccc3NC2=O)c([N+](=O)[O-])c1 (configuration not stated) | 2.2 | -0.2 | 1.3 | 48.1*
O=C(N/N=C/c1ccccc1O)c1ccccc1O | 29.1 | -0.3 | 2.5 | 37.2*
COc1cc(Nc2nc(N3CCC(N4CCOCC4)CC3)nc3c2ncn3-c2ccsc2)cc(OC)c1OC | 6.3 | -0.4 | 0.7 | 4.8
O=C1OCCN1c1ccc(Nc2nccc(-c3cncc(N4CCOCC4)c3)n2)cc1 | 0.1 | -0.3 | 0.9 | 38.5*
c1nc(NCC2CCCCC2)c2ccsc2n1 | -9.2 | 0.0 | 0.0 | 36.2*
CCC(=O)Nc1ccc(C(=O)Nc2ccc(C#N)cc2)cc1 | -4.4 | 0.1 | -0.4 | -2.5
Cc1ccc(-c2csc(NC(=O)c3cccc(Oc4ccccc4)c3)n2)cc1 | 19.3 | 0.3 | 0.3 | -10.3
Cc1ccn2cc(-c3ccc(F)cc3)nc2c1 | 13.0 | 0.3 | -11.4 | 72.9*
O=C(/C=C/c1ccccc1)c1c(O)c2ccccc2[nH]c1=O | 4.9 | 0.2 | 0.7 | 4.0
COc1cc(Br)cc(/C=N/NC(=O)c2ccc(F)cc2)c1O | 17.8 | -0.2 | 0.3 | 0.9
NS(=O)(=O)c1ccc(NS(=O)(=O)c2ccc(NC(=O)CCC(=O)O)cc2)cc1 | -5.6 | -0.1 | 0.1 | 10.0
O=c1nc(-c2ccccc2)c2ccccc2[nH]1 | 11.0 | 0.1 | -1.0 | -13.7
NC(=O)Cn1c2ccccc2c2nnc(SCCN3CCOCC3)nc21 | 16.3 | 0.1 | -0.8 | -0.3
CCCCOC(=O)C(C)Oc1ccc2c(=O)c(Oc3ccc(CC)cc3)coc2c1 (configuration not stated) | 0.6 | 0.1 | -0.8 | 10.9
COc1cc(C2Nc3ccccc3NC3=C2C(=O)CC(c2ccccc2Cl)C3)cc(Br)c1O (configuration not stated) | 4.5 | 0.4 | 0.2 | 43.5*
COc1ccc(C2C(C(=O)Nc3cc(C)on3)c3ccccc3C(=O)N2C2CCCCC2)cc1 (configuration not stated) | 4.5 | 0.1 | 0.5 | -1.9
CCOC(=O)C1=C(C)N(c2ccc(OC)cc2)C(=O)/C1=C\c1ccc(Cl)cc1 | 12.3 | 0.1 | -0.8 | 4.8
Cc1ccc(C)c(-c2csc(NC(=O)c3ccc(S(=O)(=O)N4CCOCC4)cc3)n2)c1 | -7.0 | 0.0 | -0.2 | 42.4*
CC(C)(C)OC(=O)NCCCC1=CC2=CC(=O)C(C)(OC(=O)CCc3ccccc3)C(=O)C2=CO1 (configuration not stated) | -2.2 | 0.1 | 1.6 | .
C[C@H]1NC(=O)[C@H]2CN(Cc3ccccc3Cl)CCN2C1=O | 12.5 | 0.5 | 0.3 | -6.1
COc1ccc(C)cc1-n1c(C)cn2c3c(=O)n(C)c(=O)n(C)c3nc12 | 8.2 | 0.0 | 0.6 | 44.6*
COc1ccccc1/C=C/c1nn2c(-c3ccccc3OC)nnc2s1 | -2.7 | -0.2 | 2.4 | 53.6*
SMILES | MITF inh | FBW7 activator | GPR151 ag | TEAD-YAP inh
CC1=NN(c2ccccc2)C(=O)/C1=C/c1ccc(OCC(=O)O)cc1 | 3.2 | 0.0 | -0.8 | -0.4
COc1cc(C(=O)N/N=C(\C)c2ccc(N)cc2)cc(OC)c1OC | -13.9 | -0.1 | -0.3 | 49.1*
Cc1ncn(-c2ccc(Nc3nccc(-c4ccc(S(C)(=O)=O)c(N5CCCC(O)C5)c4)n3)cc2)n1 (configuration not stated) | 5.9 | 0.0 | 0.4 | 2.2
COc1cc(N2CCOCC2)ccc1Nc1cc(Nc2ccccc2NC(C)=O)c(C(F)(F)F)cn1 | -6.8 | -0.1 | -0.8 | 45.5*
CCOCCCn1c(=S)[nH]c2cc(C(=O)N3CCN(Cc4ccc5c(c4)OCO5)CC3)ccc2c1=O | 5.5 | 0.2 | 2.1 | 43.0*
O=C(Nc1ccccc1F)c1cc(F)ccc1[N+](=O)[O-] | 10.1 | 0.2 | 0.4 | 56.4*
Cc1nc2ncccn2c1-c1csc(Nc2ccc(N(C)C)cc2)n1 | 25.8 | -0.1 | -1.7 | 51.5*
